Screening data from PubChem BioAssay.
UHRF1 MBD2 ctr = blocks human UHRF1 binding to methylated DNA | Q96T88 | UHRF1 binding to methylated oligo, TR-FRET | inhibition, % at 4.4 µM | 370,000 tested, 0.75% active | AID 687016; in the data active means inhibition above about 21%;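 further: UHRF1 SRA domain binding a hemimethylated CpG hairpin DNA probe; 0% = median of test compound wells and 100% = reference inhibitor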
PG9 Ab binder = small molecules binding HIV-1 gp120 antibody PG9 | TR-FRET gp120-PG9 antibody binding | inhibition, % at 6.7 µM | AID 624416 | 360,000 tested, 0.43% active; in the data active means inhibition above about 8.5%
MBD2 DNA inh = blocks human MBD2 binding to methylated DNA. inhibition, % at 4.4 µM. 370,000 tested, 0.31% active. Q9UBB5. TR-FRET, MBD2 binding to methylated oligonucleotide; in the data active means inhibition above about 13%
Target sequence (Q9UBB5 whole entry, looked up): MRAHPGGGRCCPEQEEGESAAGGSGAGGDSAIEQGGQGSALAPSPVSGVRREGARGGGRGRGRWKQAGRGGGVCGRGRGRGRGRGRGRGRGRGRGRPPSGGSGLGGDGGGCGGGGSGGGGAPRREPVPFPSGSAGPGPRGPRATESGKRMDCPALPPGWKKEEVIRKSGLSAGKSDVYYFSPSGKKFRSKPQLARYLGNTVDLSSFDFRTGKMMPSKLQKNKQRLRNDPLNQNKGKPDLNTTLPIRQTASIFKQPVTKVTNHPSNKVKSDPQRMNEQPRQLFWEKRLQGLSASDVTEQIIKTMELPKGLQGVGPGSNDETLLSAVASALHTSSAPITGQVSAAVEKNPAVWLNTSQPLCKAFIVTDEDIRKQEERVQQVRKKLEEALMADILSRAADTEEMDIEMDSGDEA
LEDGF integ inh = blocks HIV-1 LEDGF/p75-dependent DNA integration | TR-FRET IN-LEDGF/p75 DNA integration, Eu/Cy5 | AID 743269 | inhibition, % at 3.7 µM | 370,000 tested, 0.64% active;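 active means inhibition above the screen-wide mean plus 3 SD, cut at about 13% in these data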;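 further: signal is the Cy5 over europium emission ratio at 671 and 618 nm; 0% = plate median of compound wells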
DNMT1 inh = blocks human DNA methyltransferase DNMT1; DNMT1 molecular beacon, Hinp1I cleavage, fluorescence; 360,000 tested, 0.83% active; inhibition (reported as % activation of signal), % at 10 µM; P26358; in the data active means inhibition above about 50%
rCAG RNA binder = binds r(CAG) RNA repeats. inhibition, % at 3 µM. 370,000 tested, 1.3% active. r(CAG) RNA repeat, TO-PRO-1 dye displacement fluorescence;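 active means inhibition above the plate cutoff, the mean of all test compounds on that plate plus 3 SD, cut at about 35% in these data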;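 further: 0% = DMSO alone and 100% = 100 µM mitoxantrone as full dye displacement; higher means more dye released from RNA so lower well fluorescence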
IN multimer act = activates HIV-1 integrase multimerization in LEDGF counter-screen; 2,000 tested, 17% active; shares compounds with LEDGF integ inh; activation, % at 7.7 µM; TR-FRET HIV-1 integrase multimerization, biochemical; in the data active means activation above about 8.9%
TR-FRET interf = counter-screen for LEDGF/p75 integration inhibitors: TR-FRET optical interference. TR-FRET optical interference counterscreen, HIV-1 IN multimerization. shares compounds with LEDGF integ inh. inhibition, % at 7.7 µM. AID 1053135. 2,000 tested, under 10 active;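 active means inhibition above the mean over all tested compounds plus 3 SD, which no compound reached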;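 further: 0% = integrase with antibodies and DMSO and 100% = antibodies without integrase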
IN-LEDGF confirm = LEDGF/p75-dependent HIV-1 integration inhibition, confirmation; inhibition, % at 3.7 µM; shares compounds with LEDGF integ inh; TR-FRET LEDGF/p75-dependent HIV-1 integration, biochemical; 2,000 tested, 36% active; AID 1053136; in the data active means inhibition above about 14%
* hit, by the source's call; . = no result given. Sampled rows, rich in hits. Any-hit rate of the full collection: about 3.5%.

SMILES	UHRF1 MBD2 ctr	PG9 Ab binder	MBD2 DNA inh	LEDGF integ inh	DNMT1 inh	rCAG RNA binder	IN multimer act	TR-FRET interf	IN-LEDGF confirm
Oc1c(CN2CCOCC2)cc(CN2CCOCC2)c(O)c1CN1CCOCC1	-5	1	-2	20*	-4	11	2	-8	-2
COCc1[nH]nc2c1C(c1ccc(F)cc1)NC2=O (configuration not stated)	1	-1	1	-1	.	3	.	.	.
CC(C)(C)NC(=O)NC(=O)CSc1ccc(S(=O)(=O)N2CCCCC2)cn1	-1	-1	-6	20*	-6	0	1	-4	1
CC(=O)NNc1nc(-c2ccccc2)c2cc(Br)ccc2n1	0	-1	-1	0	5	-1	.	.	.
CN1CCN(c2cccc3c2S(=O)(=O)N[C@@H](Cc2ccccc2)CO3)CC1	0	-1	3	3	.	-1	.	.	.
COc1cc2c(c(OC)c1)C(c1cccc(OC)c1OC)CC(=O)N2 (configuration not stated)	0	-2	-1	17*	0	0	-2	12	-2
CC(=O)Nc1nc(C)c(C(C)=O)s1	0	8	-5	0	-1	4	.	.	.
COc1ccc(NC(=O)CN2C(=O)/C(=C3\SC(=S)N(CCC(=O)O)C3=O)c3ccccc32)cc1	.	.	.	.	3	.	.	.	.
O=C(NCCc1ccccc1)OCc1cn(Cc2ccc(Cl)cc2)nn1	-1	.	-1	-1	.	-1	.	.	.
Cc1noc(NS(=O)(=O)c2ccc(NC(=O)c3ccc(N(C)C)cc3)cc2)c1C	-2	-4	1	6	-1	16	.	.	.
c1cncc(CNc2ncnc3sc4c(c23)CCCC4)c1	-2	1	-7	1	-1	-1	.	.	.
Cc1ccc(N2C(=O)N(CC(=O)Nc3cccc(C)c3C)C(=O)C2C)cc1 (configuration not stated)	-1	1	-3	15*	-3	-4	0	-1	-6
CCc1nc2c(OCc3ccc(C(=O)N(C)C)cc3)cccn2c1N(C)C(=O)c1ccc(C)cc1	-2	-1	-2	-5	-1	3	.	.	.
O=C(Nc1ccc2c(c1)OCO2)C1CC(=O)N(c2ccc3c(c2)OCCO3)C1 (configuration not stated)	-1	1	2	2	1	3	.	.	.
Cc1cc(NC(=O)c2cc(-c3ccccn3)nc3ccccc23)no1	-4	1	-3	-1	0	-3	.	.	.
CC1=NN(c2cccc(C(=O)O)c2)C(=O)/C1=C\C=C/c1ccccc1	-1	-10	-2	16*	32	14	7	-24	16*
Cc1ccc(S(=O)(=O)NN=C2CC3CCC2(C)C3(C)C)cc1 (configuration not stated)	0	2	2	17*	5	-2	2	-9	-3
C/C(N)=C(/C#N)C(=O)CSc1nc2ccccc2c(=O)n1-c1ccccc1C	-4	-2	-3	1	1	4	.	.	.
O=C(Nc1nnc([C@@H]2C[C@H](O)[C@@H](CO)O2)s1)Nc1ccccc1C(F)(F)F	-1	0	-1	0	-2	2	.	.	.
COc1ccc(C2C(C(=O)N3CCC(C)CC3)CC(=O)N2c2ccc(OC)cc2)cc1 (configuration not stated)	0	.	-2	-3	.	1	.	.	.
Cc1nc(SCC#N)c2c3c(sc2n1)CCC3	0	0	-2	-1	5	-1	.	.	.
Cc1ccc(NC(=O)CSc2ccc3nnc(CCNC(=O)c4ccccc4)n3n2)c(C)c1	-1	-1	-6	43*	-6	0	0	-2	-4
CCCN(C)C1CN(Cc2cn(Cc3ccc(F)cc3)nn2)S(=O)(=O)C1 (configuration not stated)	9	2	5	1	.	1	.	.	.
CCCn1c2ccccc2c2nnc(SCCN3CCOCC3)nc21	-7	-3	-9	20*	1	-4	-2	8	5
OC[C@H]1O[C@@H](c2nc(-c3ccc(CN4CCOCC4)cc3)no2)[C@H](O)[C@@H](O)[C@H]1O	0	-2	0	16*	3	0	-1	4	-1
SMILES	UHRF1 MBD2 ctr	PG9 Ab binder	MBD2 DNA inh	LEDGF integ inh	DNMT1 inh	rCAG RNA binder	IN multimer act	TR-FRET interf	IN-LEDGF confirm
Cc1cccc(N2C(=O)CS/C2=N\NC(=O)c2ccc(Br)cc2)c1C	3	1	3	16*	2	-4	-2	8	-1
CCCN(CCC)C(=S)NC(=O)c1ccc(Cl)cc1Cl	-2	-2	5	16*	1	6	0	0	10
Cc1cc(O)c(CN(C)C)c2c1C(=O)/C(=C/c1ccco1)O2	16	-4	6	26*	-1	31	11*	-41	24*
O=C(Cn1cnc2cc([N+](=O)[O-])ccc2c1=O)NC1CCS(=O)(=O)C1 (configuration not stated)	1	-1	3	20*	1	1	1	-3	0
CC1CN(S(=O)(=O)c2cccc(C(=O)NCC(c3cccs3)N3CCOCC3)c2)CC(C)O1 (configuration not stated)	1	-1	3	-3	-13	-1	.	.	.
COc1ccc(C[C@@H]2CN3C(=NC[C@@H]3C)N2C[C@H](C)NC(=O)CCC2CCCCC2)cc1	2	1	2	52*	11	-1	-3	12	-4
Nc1nccnc1C(=O)OCC(=O)NCCc1ccc(S(N)(=O)=O)cc1	1	-2	-3	5	-1	14	.	.	.
Oc1ccc(/C=N/Nc2ncnc3c2ncn3Cc2ccccc2)cc1O	4	-2	8	18*	2	27	57*	-205	66*
CO[C@@]12[C@@H]3N[C@@H]3CN1C1=C(C(=O)C(N)=C(C)C1=O)[C@@H]2COC(N)=O	9	-15	-2	15*	-7	12	4	-20	7
COc1ccc(OC)c(S(=O)(=O)Oc2ccc(N)c3ccccc23)c1	-4	-1	-10	14*	-17	14	4	-15	-1
CC(CC(=O)O)Nc1ccccc1O (configuration not stated)	7	-4	0	35*	0	1	6	-22	3
O=c1cc(-c2ccccc2)[nH][nH]1	-1	-1	-5	23*	-8	2	-2	8	3
Cc1c(-c2cccc(Cl)c2)nc2ccccc2c1C(=O)NC1CC1	3	0	0	21*	-4	-1	0	0	-3
COc1ccccc1OCCSc1nnnn1-c1ccc(C)cc1	-2	1	-5	37*	1	2	-3	14	10
C=C1C(O)C[C@@H](C(C)C)N(CC(C)C)S1(=O)=O (some centres not stated)	2	-3	1	1	3	2	.	.	.
Cn1c(=O)[nH]c(=O)c2c1nc(SCCN1CCOCC1)n2Cc1ccccc1	2	-1	1	2	-2	-7	.	.	.
